Measured values taken from ChEMBL document CHEMBL1157539, “Thousands of chemical starting points for antimalarial lead identification” (Nature, 2010).

Each molecule was assayed on Plasmodium falciparum (assay: GSK_TCMDC: Inhibition of Plasmodium falciparum 3D7 in whole red blood cells, using parasite LDH activity as an index of growth. Test compounds present at 2uM).
Type: functional

Row | Compound | Inhibition [%]
1 | O=C(O)C(F)(F)F.Oc1ccc(CCNc2nc(NCc3cccc(-c4cc(C(F)(F)F)ccc4Cl)c3)nc(N3CCNCC3)n2)cc1 | 90
2 | CC(=O)N1c2ccccc2C(C)=CC1(C)C | 97
3 | Fc1ccc2[nH]c(-c3ccc(-c4ccc(CN5CCCCC5)cc4)cc3)nc2c1.O=C(O)C(F)(F)F | 98

The molecules below were run on Plasmodium falciparum (assay: GSK_TCMDC: Inhibition of Plasmodium falciparum Dd2 in whole red blood cells, using parasite LDH activity as an index of growth. Test compounds present at 2uM).
Type: functional

Row | Compound | Inhibition [%]
4 | Cc1cccc2nc(-c3ccc(-c4cccc(CNCCCN5CCCC5=O)c4)s3)[nH]c12.O=C(O)C(F)(F)F | 26
5 | CCCNCc1ccc(-c2ccc(CN(CCOC)C(=O)c3ccc([N+](=O)[O-])c(C)c3)cc2)nc1.O=C(O)C(F)(F)F | 23
6 | Cc1cc(N[C@@H](Cc2ccccc2)C(=O)NC2CCCC2)nc(Nc2ccccc2)n1.O=C(O)C(F)(F)F | 82
7 | CCC(CC)(Cc1ccccc1)NC(=O)[C@H](CC(C)C)Nc1ccc(C#N)c2ccccc12.O=C(O)C(F)(F)F | 73
8 | COc1ccccc1CCNc1nc(C)cc(N[C@@H](Cc2ccccc2)C(=O)NCCOc2ccccc2)n1.O=C(O)C(F)(F)F | 76
9 | Cc1ccc(N2C(=O)C3C(C2=O)C2(c4ccccc4)C(=O)C3(c3ccccc3)C(c3ccccc3)=C2c2ccccc2)cc1 (configuration not stated) | 96
10 | C=CCc1cc(Cc2cnc(N)nc2N)cc(CCC)c1OC | 1
11 | O=C(CN1CCN(C(C(=O)Nc2cc(C(F)(F)F)ccc2Cl)c2ccccc2)CC1)NC1CC1 (configuration not stated) | 93
12 | O=C(O)C(F)(F)F.O=[N+]([O-])c1cccc(CNCC2CCN(CCc3ccccc3)CC2)c1 | 11
13 | CC[C@H](C)CNC(=O)c1ccnc(-c2cccc(CN3CCC(N4CCCC4)CC3)c2)c1.O=C(O)C(F)(F)F | 12
14 | NCC1CCCN1Cc1ccc(-c2cccc(-c3nc4cc(F)ccc4[nH]3)c2)cc1.O=C(O)C(F)(F)F (configuration not stated) | 31
15 | Br.CC(C)(C)c1ccccc1OCCCON1C(=N)N=C(N)NC1(C)C | 98
16 | O=C(NC1CCCCN(Cc2ccccc2O)C1)c1ccc(Cl)c(Cl)c1.O=C(O)C(F)(F)F (configuration not stated) | 96
17 | CCOc1ccc(C=CC(=O)Nc2ccc3nc(N4CCOCC4)cc(C)c3c2)cc1OC | 23
18 | Fc1ccccc1-c1cc(Nc2ccncc2)nc(-c2cccnc2)n1 | 89
19 | OC1(C(F)(F)F)CC(c2ccccc2)=NN1c1nncc(-c2ccccc2)n1 (configuration not stated) | 3
20 | Cc1nc2c(-n3cc(Cn4ccnc4)c4ccccc43)ncnc2n1-c1ccc(Cl)cc1Cl | 29

Row | Compound | Inhibition [%]
21 | CCn1c2ccccc2c2cc(C=NN=c3cc(C)[nH]c4ccccc34)ccc21 | 97
22 | CC1CCCN(C(=O)C(C)Nc2cc(Cl)ccc2N2CCOCC2)C1 (configuration not stated) | 96
23 | Cl.N=C(NCCCCC1CCCCC1)c1cccc(C(=N)NCCCCC2CCCCC2)n1 | 19
24 | CN(C)CCCN1C(=O)c2[nH]nc(-c3ccc(Cl)cc3O)c2C1c1ccc(Cl)cc1 (configuration not stated) | 15
25 | OC(c1nnc(S)n1-c1ccccc1)C(O)c1nnc(S)n1-c1ccccc1 (configuration not stated) | 89
26 | Cc1cc(C(=O)Nc2ccc3c(ccn3C3CCCN(Cc4ccc(C(F)(F)F)cc4F)CC3)c2)no1 (configuration not stated) | 95
27 | CCOP(=O)(OCC)c1ccc(OC)c(-c2ccc[nH]2)c1 | 10
28 | CC(C)(C)c1ccc(NC(=O)c2cccc(CN3CCCN(CC4CCCCC4)CC3)c2)cc1.O=C(O)C(F)(F)F | 47
29 | COc1cccc(CNC(=O)c2ccnc(-c3cccc(CN(C)C4CCN(C)CC4)c3)c2)c1.O=C(O)C(F)(F)F | 46
30 | Cl.O=C(c1cccc(COc2ccc3c(c2)CCN(C2CCCC2)CC3)c1)N1CCN(c2ccncc2)CC1 | 35
31 | Cc1nn(-c2ccccc2)nc1C(=O)NC1CCN(CCNC(=O)c2ccc(Cl)c(Cl)c2)CC1.O=C(O)C(F)(F)F | 5
32 | NC1=NC(c2ccccc2)(c2ccccc2)C(=O)N1C1CCCCC1.O=CO | 87
33 | O=C(Nc1ccc(OC(F)(F)F)cc1)NC1CCN(c2ccnc3ccccc23)CC1.O=C(O)C(F)(F)F | 40
34 | CCCCC(CCCC)CN1C(=O)C(c2ccccc2)(c2ccccc2)N=C1N.O=CO | 96
35 | CCCCCCc1ncc(-c2cc3cc(O)c(-c4ccccc4)cc3oc2=O)s1 | 63
36 | Cc1cc(-c2cccc(CNCCc3ccc(Cl)cc3)c2)cnc1N.Cl | 3
37 | O=C(O)C(=O)O.Oc1ccccc1CN1CCN(C(c2ccccc2)c2ccccc2)CC1 | 90
